In PubChem BioAssay AID651814 (National Center for Advancing Translational Sciences (NCATS), 2012):
Out of some 2,100 compounds screened, about 590 (28%) were called active. Another 42% or so got no clear call; they are omitted. The list shows a part of the results. A number with no mark means an inactive call. Calls come from the whole dose curve; as a rule, active = well fitted inhibition curve with a large enough effect; inconclusive = small, poorly fitted or top-dose-only effect; inactive = flat fitted curve, though single readings scatter.

Target: DNA dC->dU-editing enzyme APOBEC-3F (Homo sapiens) (UniProt Q8IUX4)
Assay: qHTS for inhibitors of Vif-A3F interactions: Cherry picks; note: nearly all actives have a fitted effect of over 70% in size;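 for max response: % of control where 0% means no effect; active compounds raise eYFP fluorescence by blocking Vif-driven A3F loss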
Settings: HeLa A3F-eYFP + Vif (tagged APOBEC3F with the HIV-1 protein that degrades it), eYFP fluorescence, 24 h
Procedure, shortened: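 HeLa cells stably expressing A3F-eYFP plus Vif, cultured overnight, then exposed to compounds at several concentrations for 24 h at 37 deg C. Reduced Vif-driven degradation read as rising eYFP fluorescence (488 nm ex/500-530 nm em) by laser-scanning cytometry; MG132 as positive control.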
Potency is the fitted concentration of half-maximal effect.

Chain of DNA dC->dU-editing enzyme APOBEC-3F (Homo sapiens) (Q8IUX4 whole entry, looked up): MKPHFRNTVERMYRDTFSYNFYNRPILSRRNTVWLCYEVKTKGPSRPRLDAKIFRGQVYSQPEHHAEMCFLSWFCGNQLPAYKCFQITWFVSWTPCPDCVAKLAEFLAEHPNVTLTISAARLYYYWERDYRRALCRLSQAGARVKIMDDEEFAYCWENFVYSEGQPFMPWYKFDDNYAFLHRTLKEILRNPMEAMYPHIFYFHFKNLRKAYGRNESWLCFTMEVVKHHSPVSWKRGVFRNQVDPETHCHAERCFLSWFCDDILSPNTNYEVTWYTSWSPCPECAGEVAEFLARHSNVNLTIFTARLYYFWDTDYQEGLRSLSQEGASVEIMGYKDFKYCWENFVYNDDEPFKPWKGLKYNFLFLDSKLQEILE

Row | Compound | max response | Potency
1 | O=C1/C(=C\c2cc([N+](=O)[O-])ccc2O)SC(=S)N1Cc1ccc(Cl)cc1 | – | 20.6 µM (active)
2 | CNc1ccc(/C=C/c2ccnc3ccccc23)cc1 | – | 14.6 µM (active)
3 | CCN1CCc2c(sc(NC(=O)c3ccc(S(=O)(=O)N(CC)c4ccccc4)cc3)c2C(N)=O)C1 | – | 9.94 µM (active)
4 | CC(NC1=CC(=O)c2cccnc2C1=O)C(O)c1ccccc1 (stereo not given) | -27.2% | –
5 | CCC(=O)Nc1ccccc1-c1nc2ccccc2n(C(C)C(=O)Nc2ccc(OC)cc2)c1=O (stereo not given) | – | 11.6 µM (active)
6 | COc1cc(N(C)C)c(OC)cc1/C=C/c1ccnc2ccccc12 | – | 20.6 µM (active)
7 | C(=C\c1ccco1)/C1=NN(c2ccccc2)C(c2ccco2)C1 (stereo not given) | -27.8% | –
8 | COC(=O)c1cc(NC(=O)c2ccccc2)c(=O)oc1/C=C/Nc1ccc(Oc2ccccc2)cc1 | -22% | –
9 | COc1ccc2oc(=N)c(C(=O)Nc3ccc(F)cc3)cc2c1 | -21% | –
10 | CS(=O)(=O)N1N=C(c2ccccc2)CC1c1ccc2c(c1)OCO2 (stereo not given) | – | 14 µM (active)
11 | COc1cnc(-c2ccccn2)nc1Oc1ccc(F)cc1F | 2.31% | –
12 | COCCN1C(=O)/C(=C/c2ccc(N3CCCC3)cc2C)SC1=S | – | 2.59 µM (active)
13 | COc1cc(C(=O)N/N=C/C2CC=CCC2)cc(OC)c1OC (stereo not given) | -15.3% | –
14 | CCn1c2ccccc2c2cc(NC(=O)c3ccc(=O)oc3)ccc21 | -28.9% | –
15 | CC(C)(C)c1ccc(C(=O)C[n+]2cccc3cc(Cl)ccc32)cc1 | – | 20.6 µM (active)
16 | Cc1oc(C)c2c(=O)ccc3c(c12)OC(N)=C(C#N)C3c1ccc(F)cc1 (stereo not given) | 1.74% | –
17 | Cc1ccc(N2C(=O)CS/C2=C(\C(Cl)=C(Cl)Cl)[N+](=O)[O-])cc1 | 2.65% | –
18 | CCCCN(C)CC(O)Cn1cc(/C=C/C(=O)c2cccs2)c2ccccc21 (stereo not given) | – | 20.6 µM (active)
19 | CC(C)N1CCc2c(sc(NC(=O)c3cc4cc([N+](=O)[O-])ccc4s3)c2C(N)=O)C1 | – | 20.6 µM (active)
20 | NC(=S)N/N=C/c1ccccc1OC(=O)/C=C/c1ccccc1 | -3.11% | –

Row | Compound | max response | Potency
21 | O=C(CSc1nc(-c2ccco2)cc(C(F)(F)F)n1)Nc1cccnc1 | -24.4% | –
22 | CN1/C(=C/C=C(C#N)C#N)C(C)(C)c2ccccc21 | – | 18.4 µM (active)
23 | COc1cccc(-c2ccc3c(N)c(C(=O)c4ccc(Br)cc4)sc3n2)c1 | – | 10.3 µM (active)
24 | CC(C)NC(=S)N/N=C/c1sc(N2CCCCC2)nc1-c1cccs1 | – | 16.4 µM (active)
25 | COc1ccc2c(Cl)c(C(=O)N/N=C3\CCCC(=O)C3)sc2c1 | – | 14 µM (active)
26 | CCc1cccc2c(C(O)c3c[nH]c4ccccc34)c[nH]c12 (stereo not given) | – | 18.4 µM (active)
27 | CCCOc1ccc(NC(=O)CC2C(=O)N(c3ccc(OCC)cc3)C(=S)N2C2CC2)cc1 (stereo not given) | -28% | –
28 | COc1ccc(C(=O)/C=C/Nc2ccc([N+](=O)[O-])cc2C)c(OC)c1 | – | 13 µM (active)
29 | CN(C)c1ccc2nc3c(=O)[nH]c(=O)nc-3n(CC(O)C(O)C(O)CO)c2c1 (stereo not given) | -2.88% | –
30 | COc1ccccc1N=C1NC(=O)/C(=C/c2ccc(N(C)C)cc2)S1 | – | 4.11 µM (active)
31 | CCOC1=C2CN(S(=O)(=O)c3ccc(C)cc3)[C@H](c3cccc4ccccc34)C[C@H]2C(C#N)(C#N)C(C#N)(C#N)C1 | -5.21% | –
32 | CC(C)CN(CC(C)C)c1ccc(/C=C/c2ccnc3ccccc23)cc1 | – | 20.6 µM (active)
33 | N#CC1CC(c2ccccc2)Nc2cc(Cl)ccc2N1 (stereo not given) | -26.3% | –
34 | O=C(NN(c1ccccc1)c1ccccc1)c1ccc([N+](=O)[O-])o1 | -20.2% | –
35 | C[C@]12CCC[C@H](O1)c1c(cc3c(c1O)C(=O)c1c(O)cc(O)cc1C3=O)O2 | – | 14.6 µM (active)
36 | Fc1cccc(Cc2c(-c3ccco3)nc3ccc(Br)cn23)c1 | -28.7% | –
37 | O=C(O)c1cc(-c2ccc(/C=C3/SC(=S)N(Cc4ccccc4)C3=O)o2)ccc1Cl | – | 13 µM (active)
38 | CN1/C(=C/C=C(/C#N)C(N)=O)C(C)(C)c2ccccc21 | – | 6.27 µM (active)
39 | CN1CCC(OC(=O)c2cc3cc(Cl)cc(Cl)c3oc2=O)CC1 | 3.05% | –
40 | CC(C)(C)C(=O)/C(=C/c1ccc(Cl)cc1)n1cncn1 | -2.57% | –

Row | Compound | max response | Potency
41 | CCOc1ccc(N/C=C/C(=O)c2cc(OC)c(OC)c(OC)c2)cc1 | -29.8% | –
42 | O=S(=O)(Nc1nc2ccccc2nc1N1CCN(c2ccccc2)CC1)c1ccc(F)cc1 | -24.2% | –
43 | COc1ccc2cc(-c3nc(Cl)c4c5c(sc4n3)CC(C)CC5)c(=O)oc2c1 (stereo not given) | – | 5.8 µM (active)
44 | Cc1ccc2c(c1)Sc1c(ccc3ccccc13)N2 | – | 16.4 µM (active)
45 | CC1(C(=O)NCc2cccs2)Cc2c(-c3ccc(C(N)=O)cc3)ccnc2O1 (stereo not given) | -27% | –
46 | COc1cc(/C=C(/C#N)c2nc3ccccc3[nH]2)ccc1OCC(=O)Nc1ccccc1C(C)C | – | 16.4 µM (active)
47 | Cn1c(/C=C/c2ccc([N+](=O)[O-])o2)nc2ccccc2c1=O | – | 16.4 µM (active)
48 | COC(=O)Cn1c(C)c(/C=C/c2cc[n+](C)cc2)c2ccccc21 | – | 18.4 µM (active)
49 | CCN(CC)c1ccc(/C=C/C(=O)c2ccc(Br)cc2)cc1 | -4.77% | –
50 | Cc1cc(OCC(=O)Nc2nnc(C3CC3)s2)ccc1Cl | 2.35% | –
51 | Cc1ccc(C)c(N2CCN(C(=O)c3cccn4c(=O)c5sccc5nc34)CC2)c1 | -29.7% | –
52 | CCCCCCc1cc2cc(-c3nnc(-c4ccccc4O)o3)c(=O)oc2cc1O | 6.08% | –
53 | CCOC(=O)c1sc2cc([N+](=O)[O-])cc(SCC(C)C)c2c1N | – | 2.06 µM (active)
54 | Cc1ccc(N2C(=O)[C@@H]3[C@H](C2=O)[C@H]2C=C(C(=O)c4ccccc4)C=CN2[C@@H]3C(=O)c2ccc(Cl)cc2)cc1 | -5.61% | –
55 | CC1Cc2cc(S(=O)(=O)CCC(=O)NCc3ccc(Cl)cc3)ccc2N1C(=O)C1CC1 (stereo not given) | -29.5% | –
56 | N#CC1=C(N)Oc2cc(N)ccc2C1c1ccc(F)cc1F (stereo not given) | – | 18.4 µM (active)
57 | CSc1nsc(/C=C/Nc2ccc(F)cc2)c1C#N | -9.4% | –
58 | CCN(CC)c1ccc(/C=C/c2ccncc2)cc1 | – | 4.11 µM (active)
59 | COc1ccc(OC)c(CNc2nc3ccc(C)cc3n3nnnc23)c1 | -21.9% | –
60 | CCOC1=C/C(=C/c2c(N)n3nc(-c4ccccc4)sc3nc2=O)C=CC1=O | 3.18% | –
